Source: the supplement of paper PMC6607015
Counter-ions that a name gives are not always drawn.

Experiments:
Conditions in all cases: compound concentration in added solution (µM; 5 µl added to 20 µl cells): 10; 18 h
[1] = system: A431; test: LBPA endosome anti-LBPA integrated intensity (sum per cell), Z-score; higher = more LBPA staining
Outline: (§1)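 In duplicate 384-well imaging plates, 3,500 HeLa MZ or A431 cells in 20 µl per well were seeded onto 5 µl of 10 µM compound solution. The cells were incubated for 18 h, fixed in 4% PFA and stained with 6C4 anti-LBPA antibody, filipin, propidium iodide and CellTracker green before four 20× images were acquired per well. Values are AcuityXpress-normalised Z-scores of per-cell integrated LBPA or filipin intensity, obtained by MetaXpress segmentation over the whole cell or in LBPA endosomes.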

[2] = system: HeLa MZ; test: as above
Outline: as §1

[3] = system: A431; test: whole-cell filipin (free cholesterol) integrated intensity, Z-score; higher = more cholesterol staining
Outline: as §1

[4] = system: HeLa MZ; test: as above
Outline: as §1

[5] = system: A431; test: filipin (cholesterol) integrated intensity within LBPA endosomes, Z-score; higher = more cholesterol in LBPA endosomes
Outline: as §1

[6] = system: HeLa MZ; test: as above
Outline: as §1

| Structure (SMILES) | LBPA endosome anti-LBPA integrated intensity (z-score) [1] | LBPA endosome anti-LBPA integrated intensity (z-score) [2] | whole-cell filipin (z-score) [3] | whole-cell filipin (z-score) [4] | filipin (z-score) [5] | filipin (z-score) [6] |
| --- | --- | --- | --- | --- | --- | --- |
| CCN[C@H]1C[C@H](C)S(=O)(=O)c2sc(S(N)(=O)=O)cc21 [Dorzolamide hydrochloride] | -0.573 | -0.633 | 0.0896 | 0.22 | -0.481 | -0.217 |
| COc1ccc2c(c1)c(CC(=O)O)c(C)n2C(=O)c1ccc(Cl)cc1 [Indomethacin] | -0.426 | 0.408 | -0.694 | -0.518 | -0.524 | -0.49 |
| CCCN(CCC)CCc1cccc2c1CC(=O)N2 [Ropinirole HCl] | -0.0677 | 0.764 | -0.368 | 0.26 | -0.342 | 0.248 |
| Nc1ccc(S(N)(=O)=O)cc1 [Sulfanilamide] | -0.59 | -0.84 | -0.27 | 0.397 | -0.496 | -0.373 |
| CC[C@]12CCCN3CCc4c(n(c5ccccc45)C(=O)C1)[C@@H]32 [Eburnamonine (-)] | -0.525 | -1.3 | -0.836 | -2.15 | -0.422 | -0.458 |
| Cc1ccc(-c2ncc(Cl)cc2-c2ccc(S(C)(=O)=O)cc2)cn1 [Etoricoxib] | -0.471 | -1.03 | -0.752 | -0.603 | -0.543 | -0.516 |
| Cc1ccc(N(CC2=NCCN2)c2cccc(O)c2)cc1 [Phentolamine hydrochloride] | -0.384 | 0.635 | -0.578 | -0.161 | -0.477 | -0.0953 |
| CCC[C@@H]1C[C@@H](C(=O)N[C@@H]([C@H]2O[C@H](SC)[C@H](O)[C@@H](O)[C@H]2O)[C@H](C)Cl)N(C)C1 [Clindamycin hydrochloride] | -0.543 | -0.18 | -0.979 | -0.574 | -0.567 | -0.563 |
| Clc1ccc2c(c1)C(N1CCNCC1)=Nc1ccccc1O2 [Amoxapine] | 3.32 | 0.828 | 0.789 | -0.797 | 2.56 | 1.55 |
| CN1CCCN(C(c2ccccc2)c2ccc(Cl)cc2)CC1 (stereo unspecified) [Homochlorcyclizine dihydrochloride] | 2.75 | 1.74 | 0.946 | -0.527 | 2.1 | 1.46 |
| C[n+]1ccccc1/C=N/O [Pralidoxime chloride] | -0.559 | -0.678 | -0.432 | -0.212 | -0.503 | -0.574 |
| N[C@@H]1CONC1=O [D-cycloserine] | -0.278 | -0.4 | -0.132 | -0.322 | -0.405 | -0.523 |
| CN1CCN(CC(=O)N2c3ccccc3C(=O)Nc3cccnc32)CC1 [Pirenzepine dihydrochloride] | -0.619 | -0.294 | -1.05 | -0.725 | -0.555 | -0.529 |
| Cc1cccc(C)c1NC(=O)C1CCCCN1C (stereo unspecified) [Mepivacaine hydrochloride] | -0.256 | 0.0426 | 0.297 | 0.327 | -0.328 | -0.202 |
| CC(=O)N(CC(O)CO)c1c(I)c(C(=O)NCC(O)CO)c(I)c(C(=O)NCC(O)CO)c1I (stereo unspecified) [Iohexol] | -0.463 | 0.247 | -0.643 | -0.949 | -0.508 | -0.655 |
| CC(C)NC(=N)NC(=N)Nc1ccc(Cl)cc1 [Proguanil hydrochloride] | -0.302 | 1.15 | -0.0125 | 0.372 | -0.375 | -0.0535 |
| O=c1[nH]cnc2c1ncn2[C@H]1CC[C@@H](CO)O1 [Didanosine] | -0.649 | -1.14 | -1.2 | -0.832 | -0.585 | -0.693 |
| Nc1ncnc2c1ncn2[C@@H]1O[C@H](CO)[C@@H](O)[C@@H]1O [Vidarabine] | -0.521 | 0.0226 | -0.393 | 0.669 | -0.496 | -0.54 |
| CN[C@@H]1[C@H](O)[C@H](NC)[C@H]2O[C@@]3(O)C(=O)C[C@@H](C)O[C@H]3O[C@@H]2[C@H]1O [Spectinomycin dihydrochloride] | -0.507 | -0.585 | -0.388 | -0.158 | -0.451 | -0.309 |
| CCCC(=O)Nc1ncnc2c1ncn2[C@@H]1O[C@@H]2COP(=O)(O)O[C@H]2[C@H]1OC(=O)CCC [Bucladesine sodium salt] | -0.466 | -0.34 | -0.132 | 0.0614 | -0.405 | -0.372 |
| CNCC(O)c1ccc(O)c(O)c1 (stereo unspecified) [Racepinephrine HCl] | -0.253 | -0.0976 | 0.725 | 0.18 | -0.509 | -0.366 |
| CN1CCCC(CC2c3ccccc3Sc3ccccc32)C1 (stereo unspecified) [Metixene hydrochloride] | 3.73 | 1.25 | 0.301 | -0.563 | 3.15 | 1.94 |
| CN(C)[C@@H]1C(O)=C(C(N)=O)C(=O)[C@@]2(O)C(O)=C3C(=O)c4c(O)ccc(Cl)c4[C@@](C)(O)[C@H]3C[C@@H]12 [Chlortetracycline hydrochloride] | -0.612 | -0.752 | -1.07 | -1.11 | -0.66 | -0.819 |

| Structure (SMILES) | LBPA endosome anti-LBPA integrated intensity (z-score) [1] | LBPA endosome anti-LBPA integrated intensity (z-score) [2] | whole-cell filipin (z-score) [3] | whole-cell filipin (z-score) [4] | filipin (z-score) [5] | filipin (z-score) [6] |
| --- | --- | --- | --- | --- | --- | --- |
| CC(C)CC(=O)N[C@H](C(=O)N[C@H](C(=O)N[C@@H](CC(C)C)[C@@H](O)CC(=O)N[C@@H](C)C(=O)N[C@@H](CC(C)C)[C@@H](O)CC(=O)O)C(C)C)C(C)C [Pepstatin A] | -0.604 | -1.38 | -0.841 | -0.484 | -0.569 | -0.589 |
| CNCCc1ccccn1 [Betahistine mesylate] | -0.418 | -0.427 | -0.443 | -0.285 | -0.457 | -0.6 |
| CNC(=O)c1c(I)c(C(=O)NCC(=O)Nc2c(I)c(C(=O)O)c(I)c(C(=O)NCCO)c2I)c(I)c(N(C)C(C)=O)c1I [Ioxaglic acid] | -0.421 | -0.394 | -0.282 | -0.455 | -0.384 | -0.571 |
| CNCCC(Oc1ccccc1OC)c1ccccc1 (stereo unspecified) [Nisoxetine hydrochloride] | -0.0713 | 0.75 | 0.38 | 0.302 | -0.0689 | -0.0239 |
| c1ccc(CC2=NCCN2)cc1 [Tolazoline hydrochloride] | -0.404 | 0.69 | -0.609 | -0.502 | -0.487 | -0.331 |
| COc1ccccc1OCC(O)COC(N)=O (stereo unspecified) [Methocarbamol] | -0.567 | -0.641 | -0.741 | -0.777 | -0.492 | -0.501 |
| CC1CC(OC(=O)c2ccccc2O)CC(C)(C)C1 (stereo unspecified) [Homosalate] | -0.265 | -0.48 | -0.0483 | 0.0325 | -0.434 | -0.566 |
| O=C1Nc2ccc(Cl)cc2[C@@](C#CC2CC2)(C(F)(F)F)O1 [Efavirenz] | -0.71 | -0.896 | -0.938 | -0.668 | -0.569 | -0.836 |
| CCCC(=O)Nc1ccc(OCC(O)CNC(C)C)c(C(C)=O)c1 (stereo unspecified) [Acebutolol hydrochloride] | -0.335 | -0.6 | -0.712 | -0.665 | -0.476 | -0.408 |
| CCCN[C@H]1CCc2nc(N)sc2C1 [Pramipexole] | -0.166 | 0.761 | 0.197 | 0.182 | -0.247 | -0.149 |
| CN[C@@H]1[C@@H](O)[C@@H](O[C@@H]2[C@@H](O)[C@H](O[C@H]3OC(CN)=CC[C@H]3N)[C@@H](N)C[C@H]2N)OC[C@]1(C)O [Sisomicin sulfate] | -0.541 | -0.481 | -0.622 | -0.546 | -0.517 | -0.45 |
| CCCCNC(=O)NS(=O)(=O)c1ccc(C)cc1 [Tolbutamide] | -0.288 | 0.292 | -0.409 | -0.426 | -0.47 | -0.503 |
| Cc1cnc(NC(=O)C2=C(O)c3ccccc3S(=O)(=O)N2C)s1 [Meloxicam] | -0.49 | 0.298 | -0.567 | -0.195 | -0.477 | -0.459 |
| CC(C)NC[C@H](O)COc1ccc(CC(N)=O)cc1 [(S)-(-)-Atenolol] | -0.484 | 0.0669 | -0.593 | -0.509 | -0.513 | -0.661 |
| NCCc1ccc(O)c(O)c1 [Dopamine hydrochloride] | -0.272 | 0.0633 | 0.184 | -0.446 | -0.377 | -0.485 |
| CCCCOc1cc(C(=O)OCCN(CC)CC)ccc1N [Benoxinate hydrochloride] | 1.79 | 1.63 | 0.624 | -0.0981 | 0.826 | 0.624 |
| C[C@]12CC[C@H]3C(=CCc4cc(O)ccc43)[C@@H]1CCC2=O [Equilin] | -0.185 | 0.864 | -0.0277 | 0.614 | -0.251 | 0.186 |
| CC(Oc1c(Cl)cccc1Cl)C1=NCCN1 (stereo unspecified) [Lofexidine] | -0.44 | 0.792 | -0.761 | -0.717 | -0.424 | -0.23 |
| NS(=O)(=O)c1cc2c(cc1Cl)NC(C(Cl)Cl)NS2(=O)=O (stereo unspecified) [Trichlormethiazide] | -0.262 | 0.0655 | -0.129 | -0.0923 | -0.393 | -0.381 |
| COc1cc(NS(=O)(=O)c2ccc(N)cc2)nc(OC)n1 [Sulfadimethoxine] | -0.522 | -0.857 | -0.62 | 0.132 | -0.482 | -0.404 |
| Cc1scc2c1N(C(=O)CN1CCN(C)CC1)c1ccccc1NC2=O [Telenzepine dihydrochloride] | -0.645 | 0.0897 | -0.931 | -0.897 | -0.595 | -0.401 |
| CC(=O)OC(C)C[N+](C)(C)C (stereo unspecified) [Methacholine chloride] | -0.38 | 0.107 | -0.0801 | -0.293 | -0.383 | -0.341 |
| CC(C)NC[C@@H](O)COc1cccc2ccccc12 [(R)-Propranolol hydrochloride] | 0.16 | 1.45 | 0.468 | -0.0727 | 0.133 | 0.265 |
